# Sampled rows, rich in hits. Any-hit rate of the full collection: about 3%.
# SNCA viab count – counter-screen for SNCA expression inhibitors: cell viability; hit rate 0.12% among 150,000; HEK-293-SNCA-luc viability, GF-AFC fluorescence, 24 h; Potency, µM (titrated, usually from 57.1 µM), hits mostly cytotoxic; further: nearly all actives have a fitted effect of over 30% in size
#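 Cytotoxicity counterscreen: after 24 h compound treatment of genome-edited SNCA-luciferase HEK-293 cells, live-cell protease substrate GF-AFC read by fluorescence after 30 min; activity scaled between DMSO (0%) and medium-only (-100%), curves Hill-fitted.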
# IP6K1 inh – inhibitors of human IP6K1; Q92551; IP6K1 kinase, ADP-Glo luminescence, 2 h; hits give low values; activity change, % (series mostly up to about 58 µM); hit rate 0.81% among 140,000; in the data active means activity change below about -25%
# Target sequence (Q92551 whole entry, looked up): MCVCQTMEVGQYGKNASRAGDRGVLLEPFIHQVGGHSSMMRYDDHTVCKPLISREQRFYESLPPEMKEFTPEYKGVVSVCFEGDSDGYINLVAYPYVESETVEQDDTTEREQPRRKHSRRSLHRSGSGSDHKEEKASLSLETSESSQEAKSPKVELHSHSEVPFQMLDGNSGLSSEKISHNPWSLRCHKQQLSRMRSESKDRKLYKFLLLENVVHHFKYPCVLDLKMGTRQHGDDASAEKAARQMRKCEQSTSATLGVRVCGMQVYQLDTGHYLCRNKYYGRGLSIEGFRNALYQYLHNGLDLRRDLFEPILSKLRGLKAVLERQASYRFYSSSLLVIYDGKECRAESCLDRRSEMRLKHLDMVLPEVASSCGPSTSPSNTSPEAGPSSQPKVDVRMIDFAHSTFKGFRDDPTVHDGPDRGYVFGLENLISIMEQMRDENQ
#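 ADP-Glo luminescence measures ADP made by human IP6K1 during a 2 h RT reaction with ATP/IP6 (mix at 1.3 mM/130 uM); top library doses 57.5 and 19.1 uM final.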
# KDM5B inh – inhibitors of human KDM5B histone demethylase. Potency, µM (series often up to 57.7 µM), hits mostly inhibitors. hit rate 2.6% among 220,000. AID 1347165. KDM5B demethylase, FDH-coupled NADH fluorescence (FDH is formaldehyde dehydrogenase); further: nearly all actives have a fitted effect of over 70% in size
#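 Measured: NADH fluorescence change, 30 min, RT. System: KDM5BΔAP 200 nM final, H3K4me3 peptide, α-KG, Fe(II), ascorbate, NAD⁺ plus FDH, pH 7.5 HEPES. Compounds: titrated, 10 min pre-incubation with enzyme.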
# SNCA expr inhib – SNCA gene expression inhibition. HEK-293 SNCA-luciferase knock-in, luminescence, 24 h. Potency, µM (highest dose often 57.2 µM), most hits filed as inhibitors. hit rate 0.17% among 140,000. AID 1671194; further: nearly all actives have a fitted effect of over 45% in size
# Numbers stand for hits; – = inactive; ? = inconclusive; · = not tested or not shown; ! = a repeat was not active; [ ] = another dose, or the depositor's remark. Unless noted, the call rests on the fitted dose curve; in most records, active means well fitted curve in the direction sought with a large enough effect; inconclusive means small, poorly fitted or top-dose-only effect, or another doubt; inactive means no such curve, though single readings can be large; an effect the other way counts as inactive or inconclusive.
SMILES,SNCA viab count,IP6K1 inh,KDM5B inh,SNCA expr inhib
COc1cccc(Nc2ncc3c(n2)C(C)(C(=O)NCc2ccc4c(c2)OCO4)CC3)c1 (stereo not given),?,–,?,?
CN1CCN(C(=O)c2cccc3c2NCCC3)CC12CCNC(=O)CC2 (stereo not given),–,–,25µM,–
CN1CCOc2nc(-c3cccc(OC(F)(F)F)c3)ncc2C1=O,–,–,–,–
CCCc1noc(-c2cccn3c(CNC(=O)c4ccco4)nnc23)n1,–,–,25.1µM,–
C#CCNC(=O)[C@@H]1Cc2cn(Cc3cccnc3)c3cccc(c23)[C@H](CC(C)C)N1,–,–,–,?
O=C(NCCc1csc(-c2cnccn2)n1)C1CC2(CCNCC2)CN1 (stereo not given),–,–,28µM,?
O=C(Nc1ccccc1Cl)N(Cc1cccc(O)c1)C1CCC(O)CC1 (stereo not given),·,·,–,·
CN(c1ccccc1)c1cc(=O)c2ccnc(Nc3cccnc3)c2o1,–,–,?,–
CCCOc1nccnc1NC1CCN(C(=O)NCc2ccco2)CC1,–,–,25.1µM,–
Cc1cc(NC(=O)C2CCN(c3cc(C(F)(F)F)ncn3)CC2)ccc1Br,–,–,28.2µM,–
Cc1cc(-c2nccc3c(=O)cc(N4CCOCC4)oc23)ccn1,–,–,?,–
O=C(Nc1ccc(Cl)cc1)c1nc2c(o1)CCN(Cc1ccc(F)cc1F)CC2,?,–,28.2µM,?
COc1ccc(CNC(=O)COC(=O)Cc2n[nH]c(=O)c3ccccc23)cc1,·,·,–,·
COc1cccc(-c2ccc(C(=O)N3CCC(N[S+](=O)([O-])c4ccccc4)CC3)cc2)c1,–[12.5 µM],–,·,–
CN(C)c1ncc2c(n1)C(C)(C(=O)NCc1cccc(F)c1)CCC2 (stereo not given),–,–,?,?
CCCCc1ccc(NC(=O)Cn2ccn3nc(-c4ccccc4)c(CO)c3c2=O)cc1,–,–,25.1µM,–
CN1CCCC1CCNc1nccc(-c2cnn(-c3ccc(F)cc3)c2)n1 (stereo not given),–,–,28µM,–
COc1cccc(CNC(=O)N[C@@H]2CN(c3ncccn3)C[C@H]2CN(C)C)c1,–,–,28.2µM,–
CC(C)(C)c1nc(C(=O)N2CCOCC2)n2ccncc12,–,–,89.1µM,–
O=C(NCc1ccco1)N1CCc2nc3cc(-c4ccccc4Cl)[nH]n3c(=O)c2C1,–,–,14µM,?
COCCNc1ncccc1-c1cc(-c2ccccc2)nc2c(C)noc12,–,–,32µM,–
Cc1cc(=O)oc2cc(OC(=O)COc3ccc4ccccc4c3)ccc12,·,·,–,·
O=C(NC1CCCCC1)O[C@@H]1CO[C@H]2[C@@H]1OC[C@@H]2Nc1nccc(-c2cccs2)n1,?,–,31.6µM,–
COC[C@@H]1CN(Cc2cccc(C#N)c2)C[C@H]1c1ccccn1,–,–,–,?
Cc1cccn2cc(-c3cccc(NS(=O)(=O)c4ccc(Cl)c(Cl)c4)c3)nc12,–,–,–,–
SMILES,SNCA viab count,IP6K1 inh,KDM5B inh,SNCA expr inhib
c1ccc2cc(-c3noc([C@@H]4Cc5nc[nH]c5CN4CC4CCCCC4)n3)ccc2c1,–,–,28µM,–
CCCN(Cc1ccncc1)C(=O)c1cnc(-c2ccccn2)[nH]c1=O,–,–,10µM,?
Cc1nn(-c2ccccc2)c2c1C(C(C)C)N(C1CN(C(=O)c3ccc(Cl)cc3)C1)C2=O (stereo not given),·,–,·,·
COCCNc1ncc(-c2ccc([S+](C)(=O)[O-])cc2)c2c1OCC2,–,–,32µM,–
O=C(NCC1Cn2cccc2CN1Cc1ccccc1)c1ccccn1 (stereo not given),–,–,·,–
Cc1cc(-c2cc3c(cn2)N(C)CCN(C)C3)ccn1,–,–,32µM,–
COc1cccc(C(=O)N2CC(N3C(=O)c4c(c(C)nn4-c4ccccc4)C3C(C)C)C2)c1 (stereo not given),·,–,·,·
COc1ccc2c(c1)CCCN2C1CNC1,–,–,126µM,–
Cc1cccc(N2CCN(C(=O)c3noc(-c4ccc5c(c4)OCO5)n3)CC2)c1,–,–,?,–
Cc1c(C(=O)N2CCCCCC2)c(S(=O)(=O)N2c3ccccc3CC2C)c(C)n1C (stereo not given),·,·,–,·
COc1ccc(-c2ccc3c(c2)C(=O)N2C[C@@H](NS(=O)(=O)c4ccc(F)cc4)C[C@H]2C(=O)N3)c(OC)c1,?,–,35.5µM,?
O=C(NCC(F)F)c1cc(Br)cn2ccnc12,?,–,40µM,–
Cn1cc(-c2cnc(Nc3cccc(C(F)(F)F)c3)c3c2CCO3)cn1,–,–,35µM,–
COc1ccc(C2CCCCCN2C(=O)c2ccc(-n3cccn3)cc2)cc1 (stereo not given),·,·,–,·
Cc1ccc(C(=O)N2CCCC(N3C(=O)c4c(c(C)nn4-c4ccccc4)C3C(C)C)C2)cc1 (stereo not given),·,–,·,·
COc1ccccc1-c1ncc2c(n1)OCCN(c1cccc(C(F)(F)F)c1)C2=O,?,–,32µM,–
C=CCNC(=O)N[C@H]1CO[C@H]2[C@@H]1OC[C@@H]2Nc1nccc(-c2ccccc2OC)n1,–,–,28µM,–
Cc1nn(-c2ccccc2)c2c1C(C)N(C1CCN([S+](=O)([O-])c3cccs3)C1)C2=O (stereo not given),·,–,·,·
C[C@@H](NC(=O)c1nc2ccccc2[nH]1)c1onc(-c2ccc(F)cc2)c1C(=O)O,–,–,35.5µM,–
Cc1ccc(C)c(C(=O)COC(=O)CCc2c[nH]c3ccccc23)c1,·,·,–,·
Cc1nn(-c2ccccc2)c2c1C(C(C)C)N(C1CCN(C(=O)c3ccccc3Cl)CC1)C2=O (stereo not given),·,–,·,·
COCCCNc1nc2c([S+](=O)([O-])c3cc(OC)ccc3OC)nnn2c2ccccc12,–,–,79µM,–
COc1ccc(S(=O)(=O)N(CC(=O)NC2CCCCCC2)c2ccc(C)cc2)cc1OC,·,·,–,·
O=C(c1ccc(Nc2nccc(-c3cc4ccccc4s3)n2)cc1)N1CCC(N2CCCC2)CC1,30µM!,–,·,?
Cc1cc(Cl)ccc1-c1ccc(C=O)cc1,–,–,79µM,–
SMILES,SNCA viab count,IP6K1 inh,KDM5B inh,SNCA expr inhib
COc1ccc(-c2ccc3nnc(CNC(=O)Cc4cccc(F)c4)n3n2)cc1,–,–,?,–
O=[S+]([O-])(NC1CCN(Cc2cccc(-c3ccc(F)c(F)c3)c2)CC1)c1cccs1,·,–,·,·
O=C(NC1CCN(c2nccc(Nc3ccccc3F)n2)CC1)c1cccc(Cl)c1,–[12.5 µM],–,·,–
O=C(c1cc2ccc3cccnc3c2[nH]1)N1CCCCC1,–,–,–,?
COCCN1Cc2ccc(NCc3ccccc3)nc2C(C)(C(=O)Nc2cccnc2)C1 (stereo not given),–,–,32µM,–
c1ccc(-c2ccc(N3CC4(CCNCC4)C3)cc2)cc1,32µM,·,·,?
COCCNC(=O)COC(=O)c1cc(-c2cccs2)nc2ccccc12,·,·,–,·
Cc1cccc(C(=O)N2CCCC(c3noc(-c4cc5c(=O)[nH]c(C)cn5n4)n3)C2)c1 (stereo not given),–,–,–,?
Cc1ccc2cc(CN3C[C@@H](CO)[C@H](c4nc(C)no4)C3)c(=O)[nH]c2c1,–,–,28µM,–
O=C(CCc1ccc(O)cc1)N[C@H]1CC[C@H](Nc2nccc(-c3cccnc3)n2)C1,–,–,?,?

# Compound activity from PubChem BioAssay.
